Assay results as given in ChEMBL document CHEMBL4513146, “CO-ADD screening of Karazin Kharkiv National University (Ukraine) compounds”.
Potency and affinity values are given separately.

Tests used:
Staphylococcus aureus = conditions: Concentration 32 ug.mL-1;; ASSAY_TEST Inhibition of Bacterial Growth; detection method Absorption (OD600); MEDIA CAMHB; plate type 384well; NBS; CORNING #3640; time 18 hr
Escherichia coli = conditions: Concentration 32 ug.mL-1;; ASSAY_TEST Inhibition of Bacterial Growth; detection method Absorption (OD600); MEDIA CAMHB; plate type 384well; NBS; CORNING #3640; time 18 hr

SMILES | Inhibition (Staphylococcus aureus) [%] | Inhibition (Escherichia coli) [%]
Cc1ccccc1-c1noc(Cn2nc3ccc(-c4ccccc4)nn3c2=O)n1 | -12.29 | -7.81
Cc1ccc(NC(=O)Cn2nc3c(Sc4ccccc4)nc4ccccc4n3c2=O)cc1C | -2.53 | -4.65
Cc1ccc(-c2cc3c4nnc(CCC(=O)NCCCc5ccccc5)n4ccn3n2)cc1C | 6.48 | 1.28
COc1ccc(NC(=O)CSc2nnc3c(=O)n(-c4ccc(Br)cc4)ccn23)cc1 | 5.23 | 2.74
Cc1ccc(NC(=O)Cn2c(=O)c3nnc(C(C)C)n3c3ccccc32)cc1 | -2.26 | 0.43
COc1ccc(OC)c(NC(=O)Cn2nc3c(Sc4ccccc4)nc4ccccc4n3c2=O)c1 | 6.17 | -0.83
Cc1cc2nn(CC(=O)NCc3ccc4c(c3)OCO4)c(=O)n2c(Nc2ccccc2C)n1 | 0.76 | -4.19
CSc1cccc(NC(=O)Cn2c(=O)c3nnc(C(C)C)n3c3ccccc32)c1 | 14.38 | 4.25
COc1ccc(NC(=O)Cn2nc3ccc(SC(C)C)nn3c2=O)cc1OC | -2.31 | 0.47
CC(C)c1nnc2c(=O)n(CC(=O)Nc3ccc4c(c3)OCO4)c3ccccc3n12 | -1.02 | -3.49
Cc1ccc(-c2cc3c4nn(CC(=O)Nc5ccc6c(c5)OCCO6)c(=O)n4ccn3n2)cc1C | 13.07 | -3.26
Cc1cccc(CN(c2cccc(Cl)c2)S(=O)(=O)c2cccn3c(C)nnc23)c1 | 9.05 | -5.75
COc1ccc(-c2cc3c4nnc(CCC(=O)NCCc5ccccc5)n4ccn3n2)cc1 | 6.36 | 2.69
Cc1ccc(-c2cc3c4nn(CC(=O)NCc5ccccc5Cl)c(=O)n4ccn3n2)cc1C | 0.72 | 0.46
CCOc1ccccc1NC(=O)Cn1nc2c(N3CCN(c4ccccc4C)CC3)nccn2c1=O | -2.13 | -13.69
COC(=O)c1cccc(NC(=O)Cn2nc3c(N4CCC(C)CC4)nccn3c2=O)c1 | -12.03 | -9.95
COc1cccc(CNC(=O)CSc2nnc3c(=O)n(-c4ccccc4)ccn23)c1OC | 2.64 | -7.08
CCc1nnc2c(SCC(=O)Nc3cccc(Br)c3)nc3ccccc3n12 | 1.73 | -7.45
COc1cccc(Oc2nccn3c(=O)n(CC(=O)Nc4ccc(C)cc4Cl)nc23)c1 | 10.57 | -3.8
O=C(Cn1nc2ccc(SC3CCCCC3)nn2c1=O)NCc1ccc(Cl)cc1 | 6.56 | -1.29
COc1cc(NC(=O)Cn2nc3ccc(-c4ccc(Cl)cc4)nn3c2=O)cc(OC)c1 | -2.47 | -10.38
O=C(CSc1nnc2c(=O)n(Cc3ccc(F)cc3)ccn12)NC1CCCC1 | 13.37 | -4.53
Cc1c(Cl)cccc1-n1ccn2c(=O)n(Cc3ccccc3Cl)nc2c1=O | -12.86 | -11.83
CCOc1ccc(N(Cc2cccc(F)c2)S(=O)(=O)c2ccc3nncn3c2)cc1 | 8.4 | -7.52
COc1cccc(NC(=O)Cn2nc3ccc(-c4ccc(Cl)cc4)nn3c2=O)c1 | -8.23 | -11.86
COc1cccc(Oc2nccn3c(=O)n(CC(=O)Nc4ccc(OC)c(OC)c4)nc23)c1 | 15.47 | -2.07
COc1ccc(C(=O)CSc2nnc3c(=O)n(-c4ccc(F)cc4)ccn23)cc1OC | 16.25 | -2.12
CSc1ccc(CNC(=O)Cn2nc3c(Oc4cccc(C)c4C)nccn3c2=O)cc1 | 11.62 | 2.94
CC(=O)c1cccc(NC(=O)CSc2nnc3ccc(C(=O)Nc4cccc(F)c4)cn23)c1 | 12.95 | -3.3
CCCn1c(=O)c2sccc2n2c(CCC(=O)NCCC34CC5CC(CC(C5)C3)C4)nnc12 | 0.48 | -2.55
